Assay [1] deals with Estrogen receptor beta (Homo sapiens) (UniProt Q92731). The assay is described as follows: qHTS assay to identify small molecule antagonists of the estrogen receptor beta (ER-beta) signaling pathway (AID 1259378; active means well fitted inhibition curve with a large enough effect in the signal ratio in the repeat runs, not every such curve was filed as active; the % refers to the signal ratio; further: potency means the concentration at half of the fitted maximal effect). An outline of the steps: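 ER-beta-UAS-bla HEK293T cells in 2% charcoal-stripped FBS medium treated with compound plus 1nM final 17-beta-estradiol for 16 hr at 37C. Beta-lactamase reporter read by FRET substrate fluorescence after 2 hours at room temperature.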
Sequence of Estrogen receptor beta (Homo sapiens) (Q92731 whole entry, looked up): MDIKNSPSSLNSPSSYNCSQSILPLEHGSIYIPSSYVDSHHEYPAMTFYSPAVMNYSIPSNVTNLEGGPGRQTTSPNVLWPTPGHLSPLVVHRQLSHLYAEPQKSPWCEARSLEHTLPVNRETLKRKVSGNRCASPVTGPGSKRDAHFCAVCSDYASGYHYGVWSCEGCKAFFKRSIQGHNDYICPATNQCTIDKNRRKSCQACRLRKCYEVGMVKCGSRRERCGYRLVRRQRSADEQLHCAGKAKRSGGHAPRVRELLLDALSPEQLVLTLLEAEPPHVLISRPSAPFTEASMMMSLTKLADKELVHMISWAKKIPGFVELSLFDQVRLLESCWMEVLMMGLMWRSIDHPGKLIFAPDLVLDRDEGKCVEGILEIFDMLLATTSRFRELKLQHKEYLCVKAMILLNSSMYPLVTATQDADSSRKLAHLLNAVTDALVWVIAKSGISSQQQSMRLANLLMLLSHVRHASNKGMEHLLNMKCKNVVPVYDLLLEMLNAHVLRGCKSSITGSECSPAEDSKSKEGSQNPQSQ

For assay [2], the target named is Estrogen receptor (Homo sapiens) (UniProt P03372). The assay is described as follows: qHTS assay to identify small molecule agonists of the estrogen receptor alpha (ER-alpha) signaling pathway in the presence of an antagonist (AID 1259383; calls by dose curve; further: top concentration of the series differs between compounds; nearly all actives have a fitted effect of over 15% in size). In short, it runs like this:
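ER-alpha agonism measured under antagonist challenge: 10.0nM ICI-182,780 (final) plus compound, 15 concentrations, 22hr, VM7Luc4E2 ERE-luciferase cells. Read by luminescence.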

A short description of assay [3]: qHTS assay to identify small molecule agonists or antagonists of the thyroid stimulating hormone receptor (TSHR) signaling pathway - wild type cell line counter screen (AID 1259384; calls by dose curve). In short, it runs like this:
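Wild-type Hek293 cells, 800/well, 18 h at 37C, then compound with Ro20-1724 for 30 min RT. cAMP by HTRF (cAMP-d2/anti-cAMP cryptate), 1 h RT, fluorescence read. 15 concentrations, triplicates.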

The target of assay [4] is Progesterone receptor (Homo sapiens) (UniProt P06401). The assay is described as follows: qHTS assay to identify small molecule antagonists of the progesterone receptor (PR) signaling pathway (AID 1346795; active means well fitted inhibition curve with a large enough effect in the signal ratio in the repeat runs, not every such curve was filed as active; the % refers to the signal ratio; further: potency means the concentration at half of the fitted maximal effect). An outline of the steps: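 Antagonist mode: compounds tested against 1 nM (final) promegestone stimulation in HEK293T cells expressing PR-UAS-bla reporter, 16 hr at 37C, 5% CO2; beta-lactamase activity detected via B/G FRET substrate after 2 hr at room temperature.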
Sequence of Progesterone receptor (Homo sapiens) (P06401 whole entry, looked up): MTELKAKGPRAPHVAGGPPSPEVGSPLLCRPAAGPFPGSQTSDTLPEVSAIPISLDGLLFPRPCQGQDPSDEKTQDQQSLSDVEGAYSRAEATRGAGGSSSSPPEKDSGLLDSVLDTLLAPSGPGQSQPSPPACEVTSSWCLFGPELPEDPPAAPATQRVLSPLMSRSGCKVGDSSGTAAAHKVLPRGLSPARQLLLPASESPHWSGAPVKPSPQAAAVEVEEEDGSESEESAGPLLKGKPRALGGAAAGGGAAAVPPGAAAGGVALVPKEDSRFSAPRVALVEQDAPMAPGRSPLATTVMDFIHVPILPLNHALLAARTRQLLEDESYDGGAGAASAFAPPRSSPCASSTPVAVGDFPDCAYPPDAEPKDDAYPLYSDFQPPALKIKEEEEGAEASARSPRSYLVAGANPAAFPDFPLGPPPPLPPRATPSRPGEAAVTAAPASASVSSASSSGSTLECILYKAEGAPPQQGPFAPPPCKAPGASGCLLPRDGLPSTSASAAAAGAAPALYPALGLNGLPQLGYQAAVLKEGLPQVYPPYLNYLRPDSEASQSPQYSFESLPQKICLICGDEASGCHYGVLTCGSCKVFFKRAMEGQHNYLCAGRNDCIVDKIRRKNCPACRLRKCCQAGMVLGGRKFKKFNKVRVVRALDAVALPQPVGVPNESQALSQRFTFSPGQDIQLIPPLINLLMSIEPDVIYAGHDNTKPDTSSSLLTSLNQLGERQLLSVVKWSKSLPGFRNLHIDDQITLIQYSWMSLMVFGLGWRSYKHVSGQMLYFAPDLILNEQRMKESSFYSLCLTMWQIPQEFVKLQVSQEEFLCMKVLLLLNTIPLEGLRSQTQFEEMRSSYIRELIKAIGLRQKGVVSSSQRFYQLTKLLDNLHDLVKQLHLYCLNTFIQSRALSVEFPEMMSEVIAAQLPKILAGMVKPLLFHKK

The nature of assay [5]: qHTS assay to identify small molecule antagonists of the progesterone receptor (PR) signaling pathway - cell viability counter screen (AID 1346798). Further: nearly all actives have a fitted effect of over 50% in size. Further: potency means the concentration at half of the fitted maximal effect. An outline of the steps: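 Counter screen for cytotoxicity: viability of PR-UAS-bla HEK293T cells was measured with CellTiter-Glo luminescence following 16 hr compound exposure in the presence of R5020.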
Assay [6] is described as follows: qHTS assay to identify small molecule agonists of the progesterone receptor (PR) signaling pathway - cell viability counter screen (AID 1346799; calls by dose curve; further: nearly all actives have a fitted effect of over 45% in size; further: potency means the concentration at half of the fitted maximal effect). In short, it runs like this: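 Cells (PR-UAS-bla HEK293T) are plated at 3,000/well in 2% charcoal-stripped FBS medium, rested 6 hr, dosed and incubated 16 hr at 37C. CellTiter-Glo is then added and luminescence measured after 30 min at room temperature.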

The nature of assay [7]: qHTS assay to identify small molecule antagonists of the TGF-beta/Smad signaling pathway - cell viability counter screen (AID 1346824). Further: nearly all actives have a fitted effect of over 50% in size. In short, it runs like this: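 SBE-bla HEK 293T cells, incubated overnight, then compound plus 0.25 ng/mL TGF-beta1 (stock added) for 5 hr at 37 C. Viability was read in the same wells by CellTiter-Glo luminescence after 30 min at room temperature.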

In assay [8] the target is Thyrotropin-releasing hormone receptor (Homo sapiens) (UniProt P34981). Nature of the assay: qHTS assay to identify small molecule antagonists of the thyrotropin-releasing hormone receptor (TRHR) signaling pathway (AID 1346877; active means well fitted inhibition curve with a large enough effect in the repeat runs, not every such curve was filed as active; further: potency means the concentration at half of the fitted maximal effect). In short, it runs like this:
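Human TRHR in HEK293 cells; inhibition of the intracellular calcium rise triggered by 1 nM TRH was followed by fluorescence over 3 min. Compounds were run at 15 concentrations, three replicates each.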

For assay [9] the target is unchanged. The assay is described as follows: qHTS assay to identify small molecule agonists of the thyrotropin-releasing hormone receptor (TRHR) signaling pathway (AID 1346891; calls by dose curve; further: potency means the concentration at half of the fitted maximal effect;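 on activation: HEK293 cells expressing TRHR with calcium dye readout; series mostly up to about 58 µM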). An outline of the steps: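 Cells: TRHR-Hek293, seeded and incubated 18 h. Dye loading: 2 h at 37 °C. Compound added from DMSO stock by pin tool. Read-out: kinetic calcium fluorescence over 3 min.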

A short description of assay [10]: Human pregnane X receptor (PXR) small molecule agonists, qHTS cell viability counter screen (AID 1346977). Further: nearly all actives have a fitted effect of over 50% in size. Further: potency means the concentration at half of the fitted maximal effect. In short, it runs like this: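 Cytotoxicity counter screen run in the same wells as the PXR luciferase assay, using PXR-Luc HepG2 cells in charcoal-stripped serum medium. Viability: CellTiter-Fluor fluorescence after 24hr compound treatment.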
The nature of assay [11]: qHTS assay to identify small molecule agonists of the androgen receptor (AR) signaling pathway in the presence of an antagonist - cell viability counter screen (AID 1259379). Further: nearly all actives have a fitted effect of over 25% in size. Further: potency means the concentration at half of the fitted maximal effect. In short, it runs like this:
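Counter screen for cell viability run in parallel with the AR agonist-mode luciferase assay. MDA-kb2 cells were co-treated with nilutamide (3.0uM final) and compounds, then incubated 16 hr at 37C, and CellTiter-Fluor fluorescence was measured.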

Assay [12] can be described thus: qHTS assay to identify small molecule agonists of the estrogen receptor beta (ER-beta) signaling pathway - cell viability counter screen (AID 1259380). Further: nearly all actives have a fitted effect of over 30% in size. Further: potency means the concentration at half of the fitted maximal effect. An outline of the steps: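 In this qHTS counter screen, HEK293T cells carrying an ER-beta/UAS beta-lactamase reporter, grown in 2% charcoal-stripped FBS, received compound for 16 hr; ATP-based CellTiter-Glo luminescence was then read after 30 min at room temperature.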

Assay [13] addresses Androgen receptor (Homo sapiens) (UniProt P10275). The assay is described as follows: qHTS assay to identify small molecule agonists of the androgen receptor (AR) signaling pathway in the presence of an antagonist (AID 1259381; calls by dose curve; further: nearly all actives have a fitted effect of over 15% in size; further: potency means the concentration at half of the fitted maximal effect). An outline of the steps:
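AR antagonist background: nilutamide 3.0uM final. Cell line: MDA-kb2, MMTV-driven luciferase, responsive to both AR and GR. Exposure 16hr, 37C, no CO2; ONE-Glo luminescence.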

The nature of assay [14]: qHTS assay to identify small molecule antagonists of the estrogen receptor beta (ER-beta) signaling pathway - cell viability counter screen (AID 1259382). Further: nearly all actives have a fitted effect of over 55% in size. Further: potency means the concentration at half of the fitted maximal effect. An outline of the steps:
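HEK293T ER-beta-UAS-bla, 2% charcoal-stripped FBS; compounds + 1nM E2 16 hr 37C; CellTiter-Glo luminescence, 30 min RT.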

The target in assay [15] is Thyrotropin receptor (Homo sapiens) (UniProt P16473). The assay is described as follows: qHTS assay to identify small molecule antagonists of the thyroid stimulating hormone receptor (TSHR) signaling pathway (AID 1259385; calls by dose curve; further: nearly all actives have a fitted effect of over 20% in size; further: potency means the concentration at half of the fitted maximal effect). An outline of the steps:
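TSHR-HEK293 cells (800/well) plated 18 h, then compounds with Ro20-1724 and TSH at 1.5 ng/mL final, 30 min at room temperature. cAMP quantified by HTRF (cAMP-d2/anti-cAMP-cryptate, 1 h); 15 concentrations in triplicate.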

Assay [16] in a line: qHTS assay to identify small molecule agonists of the estrogen receptor alpha (ER-alpha) signaling pathway in the presence of an antagonist - cell viability counter screen (AID 1259386).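 Further: series mostly up to about 92 µM; cells exposed to compounds for 22 h at 37 °C before the viability read; nearly all actives have a fitted effect of over 30% in size.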 In short, it runs like this: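 Steps: 5-day stripped-FBS culture; seed and incubate 24hr; add ICI-182,780 (10.0nM final); pin 15-point compound titration; incubate 22hr at 37C; add CellTiter-Fluor at 21hr; read fluorescence.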

Assay [17] deals with Progesterone receptor (Homo sapiens) (UniProt P06401). The assay is described as follows: qHTS assay to identify small molecule agonists of the progesterone receptor (PR) signaling pathway (AID 1346784; calls by dose curve; further: nearly all actives have a fitted effect of over 30% in size). In short, it runs like this: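 Cells (PR-UAS-bla HEK 293T, GripTite) were plated in assay medium containing 2% charcoal-stripped FBS and incubated 6 hr. Test compounds in DMSO were added for 16 hr at 37C. FRET substrate was then loaded for 2 hr at room temperature before fluorescence reading.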

A short description of assay [18]: qHTS assay to identify small molecule agonists of the TGF-beta/Smad signaling pathway - cell viability counter screen (AID 1346829). Further: top concentration of the series differs between compounds; nearly all actives have a fitted effect of over 45% in size. An outline of the steps:
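Compound-treated SBE-bla HEK 293T cells (5 hr, 37 C) were assessed for viability with CellTiter-Glo in parallel with the reporter read.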

Assay [19] is described as follows: qHTS assay to identify small molecule agonists of the TGF-beta/Smad signaling pathway (AID 1346859; active means well fitted activation curve with a large enough effect in the signal ratio in the repeat runs, not every such curve was filed as active; the % refers to the signal ratio; further: series mostly up to about 77 µM). In short, it runs like this: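 Reporter line: HEK 293T with stably integrated SBE-controlled beta-lactamase. Compound exposure lasts 5 hr at 37 C and 5% CO2; substrate loading follows for 2 hr at room temperature, with emission read at 460 and 530 nm.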
A short description of assay [20]: Caspase-3/7 induction in HepG2 cells by small molecules, qHTS assay (AID 1346978). Further: nearly all actives have a fitted effect of over 15% in size. An outline of the steps:
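Wild-type HepG2 cells, 2,000/well, settled 5 hr at 37 C and 5% CO2, then compound-treated for 17 hr; caspase-3/7 activity read by luminescent Caspase-Glo 3/7 after 30 min at room temperature.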

Results filed as inconclusive are left out. Active and inactive are the calls of the source. Unless noted, the call rests on the fitted dose curve; in most records, active means well fitted curve in the direction sought with a large enough effect in the repeat runs; inconclusive means weak or mixed curves; inactive means no such curve, though single readings can be large; an effect the other way counts as inactive or inconclusive.

Sequence of Estrogen receptor (Homo sapiens) (P03372 whole entry, looked up): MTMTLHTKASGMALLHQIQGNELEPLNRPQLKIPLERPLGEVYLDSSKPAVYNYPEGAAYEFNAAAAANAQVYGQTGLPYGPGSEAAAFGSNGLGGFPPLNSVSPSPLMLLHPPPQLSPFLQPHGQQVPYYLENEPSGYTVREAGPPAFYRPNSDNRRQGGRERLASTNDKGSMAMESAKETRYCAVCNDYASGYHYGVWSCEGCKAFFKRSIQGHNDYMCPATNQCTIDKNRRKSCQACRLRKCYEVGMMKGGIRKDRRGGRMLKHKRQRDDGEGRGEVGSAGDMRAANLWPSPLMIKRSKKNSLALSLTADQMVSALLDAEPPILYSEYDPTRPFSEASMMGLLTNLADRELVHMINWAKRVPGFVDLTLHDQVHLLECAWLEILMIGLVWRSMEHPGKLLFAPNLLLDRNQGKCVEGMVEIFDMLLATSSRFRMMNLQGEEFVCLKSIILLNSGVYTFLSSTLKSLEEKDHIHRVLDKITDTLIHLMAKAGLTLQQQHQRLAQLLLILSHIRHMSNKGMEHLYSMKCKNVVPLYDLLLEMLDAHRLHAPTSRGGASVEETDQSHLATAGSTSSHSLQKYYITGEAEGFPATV
Sequence of Thyrotropin receptor (Homo sapiens) (P16473 whole entry, looked up): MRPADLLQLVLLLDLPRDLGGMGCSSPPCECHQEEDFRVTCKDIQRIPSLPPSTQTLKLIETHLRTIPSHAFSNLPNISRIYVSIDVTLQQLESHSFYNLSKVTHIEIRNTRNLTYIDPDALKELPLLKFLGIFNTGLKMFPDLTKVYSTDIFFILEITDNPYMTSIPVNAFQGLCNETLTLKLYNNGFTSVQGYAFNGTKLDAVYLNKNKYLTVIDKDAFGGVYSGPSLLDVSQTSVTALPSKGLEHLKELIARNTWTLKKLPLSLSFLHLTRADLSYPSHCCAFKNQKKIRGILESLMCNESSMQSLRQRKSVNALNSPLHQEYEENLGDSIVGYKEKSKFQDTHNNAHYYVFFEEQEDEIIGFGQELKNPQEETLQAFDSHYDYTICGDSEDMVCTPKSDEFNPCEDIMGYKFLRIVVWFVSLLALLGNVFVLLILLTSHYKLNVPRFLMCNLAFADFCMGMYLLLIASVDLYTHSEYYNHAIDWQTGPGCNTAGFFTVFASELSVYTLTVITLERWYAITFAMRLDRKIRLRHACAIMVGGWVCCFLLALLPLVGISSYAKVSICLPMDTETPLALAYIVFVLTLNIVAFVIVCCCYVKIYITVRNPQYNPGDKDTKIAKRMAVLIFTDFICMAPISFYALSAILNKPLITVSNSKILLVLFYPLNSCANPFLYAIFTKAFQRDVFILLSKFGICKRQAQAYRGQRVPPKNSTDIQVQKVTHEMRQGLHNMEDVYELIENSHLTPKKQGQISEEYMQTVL
Sequence of Androgen receptor (Homo sapiens) (P10275 whole entry, looked up): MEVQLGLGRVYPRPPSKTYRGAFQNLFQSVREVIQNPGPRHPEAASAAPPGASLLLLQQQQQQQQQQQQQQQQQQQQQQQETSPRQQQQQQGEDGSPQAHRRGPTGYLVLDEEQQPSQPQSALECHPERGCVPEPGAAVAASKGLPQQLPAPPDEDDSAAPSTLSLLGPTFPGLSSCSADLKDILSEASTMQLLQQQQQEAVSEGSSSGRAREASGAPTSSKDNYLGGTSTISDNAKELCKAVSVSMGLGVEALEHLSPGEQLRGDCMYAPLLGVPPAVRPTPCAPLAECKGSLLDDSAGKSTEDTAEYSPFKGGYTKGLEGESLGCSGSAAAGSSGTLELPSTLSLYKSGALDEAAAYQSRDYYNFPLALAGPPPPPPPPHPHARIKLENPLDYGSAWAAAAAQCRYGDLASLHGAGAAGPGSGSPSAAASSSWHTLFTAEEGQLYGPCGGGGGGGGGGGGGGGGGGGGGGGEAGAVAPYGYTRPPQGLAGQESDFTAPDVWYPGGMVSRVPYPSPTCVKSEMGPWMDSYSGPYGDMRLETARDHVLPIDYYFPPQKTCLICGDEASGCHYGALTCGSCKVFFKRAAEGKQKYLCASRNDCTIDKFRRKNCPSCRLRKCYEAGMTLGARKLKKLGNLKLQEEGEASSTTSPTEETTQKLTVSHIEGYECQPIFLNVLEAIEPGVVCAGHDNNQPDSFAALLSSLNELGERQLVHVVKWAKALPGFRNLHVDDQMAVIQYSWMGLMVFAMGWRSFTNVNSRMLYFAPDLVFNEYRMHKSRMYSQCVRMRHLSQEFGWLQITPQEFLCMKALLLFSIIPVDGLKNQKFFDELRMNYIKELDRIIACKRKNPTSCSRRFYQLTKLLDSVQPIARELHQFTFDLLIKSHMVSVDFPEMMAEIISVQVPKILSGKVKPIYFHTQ
Sequence of Thyrotropin-releasing hormone receptor (Homo sapiens) (P34981 whole entry, looked up): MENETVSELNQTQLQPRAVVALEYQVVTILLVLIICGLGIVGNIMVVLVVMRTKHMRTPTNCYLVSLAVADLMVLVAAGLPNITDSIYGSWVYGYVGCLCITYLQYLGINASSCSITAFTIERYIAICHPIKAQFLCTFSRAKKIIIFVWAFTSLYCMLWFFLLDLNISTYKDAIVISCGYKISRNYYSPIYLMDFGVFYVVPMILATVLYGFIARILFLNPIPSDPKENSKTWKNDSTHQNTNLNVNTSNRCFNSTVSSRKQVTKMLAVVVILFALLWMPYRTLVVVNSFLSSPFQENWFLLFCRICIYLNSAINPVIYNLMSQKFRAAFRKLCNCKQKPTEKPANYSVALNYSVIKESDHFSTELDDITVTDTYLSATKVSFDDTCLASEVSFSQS

Consider `O=C(Nc1ccc2[nH]ccc2c1)c1cc2cc(F)ccc2n1Cc1cccc(F)c1`, for which the Potency in assay [1] was 17.2 µM (active); in assay [4], 12.2 µM (active); in assay [5], 48.6 µM (active); in [10], 61.1 µM (active). In addition, the Potency entry in [2], in assay [6], in assay [7], in assay [8] and in assay [9] was “inactive” each time. In [3], the call was inactive.
Consider `COS(=O)(=O)c1ccc(C)cc1`, for which the Potency result in assay [11], in assay [12], in assay [13], in assay [14], in [2] and in [15] was “inactive” in each case. Moreover, the Potency result in assay [16], in assay [17], in [4], in [5], in [6] and in [7] was “inactive” each time. In addition, the Potency result in [18], in [8], in assay [9], in assay [10] and in [20] was “inactive” each time. Moreover, the compound was classed as inactive in [3] and in assay [19].
On to `O=C(NC(=O)c1c(F)cccc1F)Nc1cc(Cl)c(OC(F)(F)C(F)F)c(Cl)c1`, for which the Potency entry in [1], in [11], in assay [13], in assay [14], in assay [2] and in assay [15] was “inactive” in each case. The Potency result in assay [16], in assay [17], in assay [4], in assay [5], in [7] and in assay [18] was “inactive” each time. Further, the Potency entry in [9], in [10] and in [20] was “inactive” throughout. Moreover, the outcome in assay [19] was inactive.
For `O=C(Cl)c1ccc(Cl)cc1`, the Potency entry in assay [11], in [12], in assay [13], in assay [14], in assay [2] and in assay [15] was “inactive” each time. For the same compound, the Potency entry in assay [16], in [17], in assay [5], in assay [6], in assay [7] and in assay [18] was “inactive” in each case. For the same compound, the Potency entry in assay [10] and in assay [20] was “inactive” in each case. For the same compound, the outcome in assay [19] was inactive.
On to `O=[N+]([O-])c1cc([N+](=O)[O-])c2ccccc2c1`, for which the Potency result in assay [11], in assay [12], in assay [13], in assay [14], in assay [15] and in assay [17] was “inactive” in each case. Also, the Potency entry in assay [7], in assay [9] and in [20] was “inactive” in each case. Also, the compound was classed as inactive in assay [3].
As for `C[C@]12CC[C@H](O)C[C@H]1CC[C@@H]1[C@@H]2C[C@@H](O)[C@]2(C)[C@@H](C3=CC(=O)OC3)CC[C@]12O`, the Potency result in assay [11], in [16], in [17], in assay [8], in assay [9] and in [20] was “inactive” in each case. The Potency was 1.09 µM (active) in assay [12]; 2.73 µM (active) in assay [13]; 0.77 µM (active) in [14]; 1.72 µM (active) in assay [5]; 1.54 µM (active) in assay [6]. In [3], the call was inactive.
For `O=[N+]([O-])c1cc(Cl)ccc1Cl`, the Potency result in [11], in [12], in assay [13], in assay [14], in [2] and in assay [15] was “inactive” each time. Further, the Potency result in [16], in [17], in [4], in assay [5], in assay [6] and in assay [7] was “inactive” throughout. Further, the Potency entry in assay [18], in [9], in assay [10] and in assay [20] was “inactive” in each case. Besides, the compound was classed as inactive in assay [19].
With `ClC1=C(Cl)[C@]2(Cl)[C@@H]3[C@@H](Cl)[C@@H](Cl)C[C@@H]3[C@@]1(Cl)C2(Cl)Cl`, the Potency result in assay [11], in assay [12], in assay [13], in [14], in assay [2] and in assay [16] was “inactive” throughout. Moreover, the Potency result in [17], in [4], in assay [5], in assay [7], in [18] and in assay [9] was “inactive” each time. Also, the Potency result in [10] and in assay [20] was “inactive” each time. Also, the result in assay [19] was inactive.
With `[CH3][Hg][Cl]`, the Potency was 21.6 µM (active) in assay [11]; 60.9 µM (active) in [12]; 17.2 µM (active) in [15]; 30.1 µM (active) in assay [8]; 17.3 µM (active) in [9]. For the same compound, the Potency result in assay [13], in assay [14], in [2], in assay [16], in [5] and in assay [7] was “inactive” throughout. The Potency entry in [18] and in assay [20] was “inactive” in each case.

The record behind these values is PubChem BioAssay (Tox21).
